# Data published in PubChem BioAssay (NCI).
# This is part of a sample that, as a whole, favours compounds with a hit. Of some 83,000 tested, about 20% had one in any assay.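 For each line, cells grew in 96-well plates with the test compound present at a single concentration for 48 hours.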 A number with no mark means an inactive call. Active and inactive are the calls of the source. How the source made its calls: active means growth percent below 10; inactive means the rest.
# Experiments:
# Test in all cases: NCI-60 one-dose screen, 48 h (100 = growth as untreated, 0 = no growth, -100 = all killed)
# Conditions in all cases: 10 µM unless noted
# DU-145 prostate = tested on: DU-145 prostate
# K-562 leukemia = tested on: K-562 leukemia
# MALME-3M melanoma = tested on: MALME-3M melanoma
# MDA-MB-231 breast = tested on: MDA-MB-231 breast
# RXF 393 renal = tested on: RXF 393 renal
# SF-268 CNS = tested on: SF-268 CNS
# SF-295 CNS = tested on: SF-295 CNS
# SF-539 CNS = tested on: SF-539 CNS
# UACC-257 melanoma = tested on: UACC-257 melanoma
# M14 melanoma = tested on: M14 melanoma
Structure (SMILES),growth (DU-145 prostate),growth (K-562 leukemia),growth (MALME-3M melanoma),growth (MDA-MB-231 breast),growth (RXF 393 renal),growth (SF-268 CNS),growth (SF-295 CNS),growth (SF-539 CNS),growth (UACC-257 melanoma),growth (M14 melanoma)
O=C(Nc1ccc(Cl)c(Cl)c1)O/N=C\c1c(Cl)ccc([N+](=O)[O-])c1Cl,-82.5% (active),-7.08% (active),-44.9% (active),-59.7% (active),-45.1% (active),-4.9% (active),83.9%,4.51% (active),-49.2% (active),32%
CC(=O)Nc1nc(C)c(C(=O)NNC(=O)Nc2ccccc2)s1,101%,114%,126%,89.6%,121%,99.8%,116%,99.4%,116%,107%
CC(=O)OC1CC2C3CCC4C[C@@H](NC(=O)C=C(C)C)CC[C@]4(C)C3CC[C@]2(C)[C@H]1C(C)N(C)C (stereo not given in full),31.6%,-37.5% (active),-54% (active),-36.1% (active),-64.6% (active),-63% (active),-37.6% (active),-76.5% (active),-58.4% (active),-59.9% (active)
O=C(/C(Br)=C/c1ccccc1)c1ccccc1,64.1%,-1.65% (active),-36.9% (active),42.6%,-58.2% (active),78.9%,103%,-41.7% (active),-5.24% (active),-95.4% (active)
CCC(CCCN1C(=O)c2ccccc2C1=O)Nc1cc(OC)cc2cccnc12 (stereo not given),102%,77.2%,142%,93.2%,-5.08% (active),119%,111%,93.4%,100%,-100% (active)
COc1ccc(Oc2[nH]n(C3=Nc4ccccc4Sc4ccccc43)c(=O)c2C#N)cc1,104%,125%,169%,95.6%,94.2%,88.3%,99.2%,96.7%,104%,104%
Cc1ccc(NCc2cn(-c3ccc(C(=O)O)cc3)nc2-c2ccc(C(=O)O)cc2)cc1,100%,102%,93.1%,108%,121%,92.8%,103%,101%,97.6%,99.3%
CCOc1ccc2nc3ccc(Cl)cc3nc2c1,92.2%,52.8%,127%,106%,-13% (active),107%,110%,92.7%,101%,-100% (active)
O=C1/C(=C/c2ccc(Cl)cc2)CCC/C1=C\c1ccc(Cl)cc1,91.7%,67.9%,90.5%,95.6%,56.4%,84.1%,94.5%,88.1%,81.5%,69.7%
CC(=O)N(N=O)c1ccc([N+](=O)[O-])cc1Cl,82.2%,49.5%,58.9%,58.9%,83.9%,78.5%,66.9%,72.7%,45.4%,64.6%
O=C(/C=C1\C(=O)N(Cc2ccc([N+](=O)[O-])cc2)c2ccccc21)c1ccc(OCCN2CCCC2)cc1,42.9%,1.78% (active),46.8%,66.5%,56.7%,76.9%,95.6%,67.6%,88.4%,70.2%
CCOc1nc(-c2ccccc2)cc2c(O)c(C(=O)N/N=C/c3ccccc3O)[nH]c(=O)c12,97.6%,115%,119%,101%,81.3%,79.6%,103%,117%,88.6%,101%
C=CN(C)S(C)(=O)=O,18.5%,21.9%,28.3%,46.2%,-9.3% (active),36.5%,8.18% (active),4.91% (active),35.5%,28.8%
[N-]=[N+]=Nc1ncc(-c2ccc(C(F)(F)F)cc2)c(NC2CCCCCC2)n1,37.1% [100 µM],8.78% [100 µM] (active),62.3% [100 µM],42.3% [100 µM],43.5% [100 µM],38% [100 µM],-19.7% [100 µM] (active),66.2% [100 µM],27.6% [100 µM],34.7% [100 µM]
CC(=O)OCC1O[C@@H](OC(C)=O)[C@@H](NC(=O)NS(=O)(=O)c2ccccc2)C(OC(C)=O)[C@@H]1OC(C)=O (stereo not given in full),108%,94.6%,103%,105%,108%,100%,94.4%,97.2%,118%,108%
O=C(Nc1ccc(-n2cc(-c3ccncc3)c(-c3ccc(Cl)c(O)c3)n2)cc1)c1cc(C(F)(F)F)cc(C(F)(F)F)c1,74.2%,29.7%,102%,46.3%,-42.6% (active),61.8%,25%,50.9%,63.2%,45.1%
COc1cc(-c2nn(-c3ccc(NC(=O)Nc4ccc(Cl)c(Cl)c4)cc3)cc2-c2ccncc2)ccc1Cl,40.8%,17.2%,57.2%,43.3%,22.6%,44.3%,3.1% (active),54%,56.5%,24.5%
C#CCCCCCCC[C@@H]1OC(=O)[C@H]([C@@H](C)CC)NC(=O)[C@H]([C@@H](C)CC)NC(=O)CC(=O)[C@@H]1C,106%,96.5%,92.9%,89.9%,104%,91.9%,98.9%,97.5%,117%,93.9%
c1ccc(C(=NNc2nc3ccccc3o2)c2ccccn2)nc1,20.3%,10.9%,19.5%,29.7%,16.4%,7.72% (active),0.423% (active),2.62% (active),-1.59% (active),-4.91% (active)
CCCCCCCCCCCCCCCCNC(=S)N/N=C/c1ccc(O)cc1O,79.2%,70.3%,100%,81%,74.9%,69%,65.5%,110%,85.9%,61.8%

Structure (SMILES),growth (DU-145 prostate),growth (K-562 leukemia),growth (MALME-3M melanoma),growth (MDA-MB-231 breast),growth (RXF 393 renal),growth (SF-268 CNS),growth (SF-295 CNS),growth (SF-539 CNS),growth (UACC-257 melanoma),growth (M14 melanoma)
O=C(/C=C/c1cccc(O)c1)c1cccc(-n2cc(-c3ccc(Cl)cc3)[nH]c2=O)c1,-69.8% (active),-18.4% (active),-36% (active),-17.3% (active),-61.1% (active),-68.3% (active),4.32% (active),-89.7% (active),22.1%,-13% (active)
CCN(CC)CCCC(C)Nc1c(C)cnc2cc(Cl)c(C)cc12 (stereo not given),91.7%,3.57% (active),110%,73.5%,69.3%,87.6%,84.8%,72.3%,112%,7.11% (active)
CC(O)c1cc[cH-]c1.[Fe+2].c1cc[cH-]c1 (stereo not given),108%,102%,102%,110%,95.6%,108%,98.8%,97%,96.9%,95.6%
COc1ccccc1CNCCCN1C(=O)c2ccc3c4c(ccc(c24)C1=O)C(=O)N(CCCNCc1ccccc1OC)C3=O,-81.4% (active),-44.2% (active),-73.6% (active),-13.1% (active),-93.9% (active),-64.4% (active),-56.3% (active),-70.7% (active),-97.9% (active),-61.9% (active)
O=C(N/N=C/c1cc(Cl)ccc1O)C(=O)N/N=C/c1cc(Cl)ccc1O,71.1%,51.9%,80.1%,76.5%,80.3%,56.5%,52.2%,57.3%,69.6%,78.6%
c1cc(C2CCCCC2)ccc1OCCCCCCN1CCNCC1,17.9%,-42.1% (active),52.7%,33.4%,32%,54.5%,73.1%,32.4%,73.1%,40.3%
O=Nc1c(-c2c(O)[nH]c3cc(Br)ccc23)[nH]c2ccccc12,-88.8% (active),-64.1% (active),61.6%,9.57% (active),-62.6% (active),-61% (active),-26.2% (active),-44.8% (active),-78.8% (active),31.1%
N#Cc1c2cccnc2c2nnc3cc(Cl)c(Cl)cc3n12,36.4%,5.64% (active),25.6%,2.64% (active),-3.12% (active),16.8%,80.8%,35.1%,73.1%,78.1%
CC(C)(C)c1ccc([I+]c2ccc(C(C)(C)C)cc2)cc1,-89.1% (active),1.42% (active),-61.2% (active),-30.3% (active),0.632% (active),1.36% (active),23.7%,21.2%,1.08% (active),2.73% (active)
C/C=C(/C)C(=O)OC1C=C(CO)C(=O)C(OC(=O)/C(C)=C\C)C1C(C)C (stereo not given),-90.9% (active),-18.3% (active),-91.2% (active),-61.2% (active),-79.2% (active),-57.3% (active),-54.3% (active),-92.1% (active),-48.8% (active),-84.7% (active)
O=C(N/N=C/c1ccccc1Cl)c1cccc2ccccc12,115%,93.7%,97.9%,105%,110%,104%,99.7%,108%,111%,106%
C/C=C/C/C=C/[C@H](C)C[C@H](O)[C@@H]1C[C@@H]2O[C@H]2/C=C/[C@@H]2OC(C)(C)O[C@H]2/C=C/C[C@H](C)CC(=O)O1,36.1%,30.1%,87.6%,61.6%,81.1%,46.9%,28.8%,71%,69.9%,36.8%
O=C(CCl)c1ccc2c(c1)CCCC2,110%,72.1%,80.8%,103%,99%,104%,70.2%,90.8%,98.1%,95.5%
COc1ccc2c(c1)cn1c3ccc(O)cc3[nH]c(=O)c21,15.4%,-5.1% (active),62.5%,25.5%,-3.01% (active),16.9%,22.5%,-4.58% (active),51.4%,14.7%
Cn1cnc2nc[nH]c2c1=S,112%,103%,98.8%,96.3%,110%,107%,99.4%,110%,96.5%,105%
Cc1ccc(S(=O)(=O)Nc2cccc(Cn3c(=O)[nH]c4ccc(Oc5ncccn5)cc4c3=O)c2)cc1,95.6%,26.6%,59.8%,77.4%,80.5%,82.3%,74.4%,71.7%,73.3%,59.1%
C/C(=N\Nc1ccc(Cl)cn1)c1ccccn1,18.2%,5.63% (active),2.78% (active),31%,19.4%,11.9%,-1.75% (active),-14% (active),-11.4% (active),2.33% (active)
O=C(Nc1cccc(Cn2c(=O)[nH]c3ccc(Oc4ncccn4)cc3c2=O)c1)c1cc(Cl)cc(Cl)c1,68%,4.32% (active),30.5%,39.3%,31.9%,69.1%,64.6%,11.8%,68.4%,73%
COc1cccc2c1nc1cccc(OC)c1[n+]2[O-],13.8%,39.8%,16.4%,78.5%,-39.6% (active),36.9%,36.7%,25.2%,58.2%,-3.49% (active)
